Results on 8 compounds are retold here after PubChem BioAssay (NCATS).

Assay [1] has as its target Peroxisome proliferator-activated receptor gamma (Homo sapiens) (UniProt P37231). Briefly: qHTS assay for small molecule antagonists of peroxisome proliferator-activated receptor gamma signaling (AID 588537; active = well fitted inhibition curve with a large enough effect in the signal ratio, with a control signal flat, not every such curve was filed as active; the % refers to the signal ratio;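 note: reporter cells co-stimulated with 50 nM rosiglitazone agonist during compound treatment; % of control where 0% means no effect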). An outline of the steps: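 Compounds are tested as concentration series for inhibition of rosiglitazone-driven (50 nM) reporter expression in GeneBLAzer PPAR-gamma-UAS-bla HEK293 cells. After 16 h at 37 C, CCF4 substrate is added for 2 h at room temperature and blue/green fluorescence is measured.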

Assay [2] concerns the target Vitamin D3 receptor (Homo sapiens) (UniProt P11473). Briefly: qHTS assay for small molecule antagonists of vitamin D receptor signaling (AID 588541).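 Note: receptor activated by calcitriol during compound treatment; series mostly up to about 77 µM; % is set by controls: 0 for no effect and ±100 for the full control effect.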 An outline of the steps: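 VDR-UAS-bla HEK293T cells (2000/well, 2% charcoal-stripped FBS) were treated with titrated compounds plus 1-alpha,25-dihydroxyvitamin D3 (50 nM or 3 nM final) for 16 h at 37 C. CCF4 beta-lactamase fluorescence was read; Hill fits gave IC50.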

The target is the same in assay [3]. Briefly: qHTS assay for small molecule agonists of vitamin D receptor signaling (AID 588543).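 Note: 0% = DMSO basal and 100% = reference agonist control.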 An outline of the steps:
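Agonist-mode beta-lactamase reporter: HEK293T VDR-UAS-bla cells in charcoal-stripped 2% FBS, compound series 16 h 37 C, CCF4 2 h RT. EC50 from Hill fit, scaled against DMSO and 50 nM calcitriol control.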
Background: Quantitative high-throughput screening tests each substance at several concentrations.

The nature of assay [4]: qHTS assay for small molecule agonists of retinoid X receptor alpha signaling (AID 588544). The following applies: HEK293T RXRa-UAS-bla, beta-lactamase reporter, 18 h; 530 nm emission.
For assay [5], the target named is Retinoic acid receptor RXR-alpha (Homo sapiens) (UniProt P19793). Described as above.
Sequence of Retinoic acid receptor RXR-alpha (Homo sapiens) (P19793 whole entry, looked up): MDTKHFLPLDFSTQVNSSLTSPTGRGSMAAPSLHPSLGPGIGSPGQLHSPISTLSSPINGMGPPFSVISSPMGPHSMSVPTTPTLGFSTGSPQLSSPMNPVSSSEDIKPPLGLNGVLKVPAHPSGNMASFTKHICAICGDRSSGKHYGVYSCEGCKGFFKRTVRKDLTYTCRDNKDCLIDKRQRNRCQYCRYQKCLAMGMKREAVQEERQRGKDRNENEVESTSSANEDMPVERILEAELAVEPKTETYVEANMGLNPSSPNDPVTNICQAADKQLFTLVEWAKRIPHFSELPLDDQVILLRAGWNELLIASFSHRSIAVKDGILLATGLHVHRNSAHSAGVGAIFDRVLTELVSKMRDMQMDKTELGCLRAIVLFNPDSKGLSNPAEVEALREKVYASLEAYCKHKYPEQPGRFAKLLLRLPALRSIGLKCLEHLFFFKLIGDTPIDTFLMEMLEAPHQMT
A short description of assay [6]: qHTS assay for small molecule antagonists of retinoid X receptor alpha signaling (AID 588546; active = well fitted inhibition curve with a large enough effect in the signal ratio, with a control signal flat, not every such curve was filed as active; the % refers to the signal ratio;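 note: cells stimulated with 9-cis-retinoic acid as agonist; % is set by controls: 0 for no effect and ±100 for the full control effect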). Conditions: HEK293T RXRa-UAS-bla, beta-lactamase ratio, antagonist mode; measured here: W530 green channel, cytotoxicity proxy. Summed up: (§1)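 Beta-lactamase reporter inhibition, read as CCF4 fluorescence ratio (ex 405, em 460/530 nm) after 2 h at RT. HEK293T UAS-bla cells, 2500/well, were stimulated with 9-cis-RA at 500 or 100 nM final alongside test compound for 18 h at 37 C.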

Assay [7] deals with Retinoic acid receptor RXR-alpha (Homo sapiens) (UniProt P19793). The description is as above. Conditions: HEK293T RXRa-UAS-bla, beta-lactamase ratio, antagonist mode. Summed up:
as §1

The target in assay [8] is Thyroid hormone receptor beta (Homo sapiens) (UniProt P10828). Briefly: qHTS assay for small molecule antagonists of thyroid hormone receptor beta signaling (AID 588547; active = well fitted inhibition curve with a large enough effect in the signal ratio, with a control signal flat, not every such curve was filed as active; the % refers to the signal ratio;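 note: cells stimulated with 0.4 nM T3 agonist during compound exposure; series mostly up to about 77 µM; % is set by controls: 0 for no effect and ±100 for the full control effect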). Conditions: TR-UAS-bla HEK293, beta-lactamase ratio, antagonist mode, 18 h. Summed up:
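TR-UAS-bla GripTite HEK293 cells in 2% charcoal/dextran FBS medium were preincubated 4 h at 37 C, given compound (0.59 nM to 92 uM) plus 0.4 nM T3 (final) for 18 h, then CCF4 for 2 h at RT; Hill fit gave IC50.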

Assay [9] concerns the target Voltage-gated inwardly rectifying potassium channel KCNH2 (Homo sapiens) (UniProt Q12809). Briefly: qHTS Assay for Small Molecule Inhibitors of the Human hERG Channel Activity (AID 588834; active = well fitted inhibition curve with a large enough effect;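 note: top concentration of the series differs between compounds; % is set by controls: 0 for no effect and ±100 for the full control effect; lower thallium flux fluorescence means stronger hERG block; nearly all actives have a fitted effect of over 50% in size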). Summed up: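 hERG block measured as reduced thallium-dye (FluxOR) fluorescence after stimulation buffer addition, read over 2 min. Cells were hERG-BacMam-transduced U2OS exposed to compound ~10 min […]; concentration-response fitted with Hill equation for AC50.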

In assay [10] the target is Luciferin 4-monooxygenase (Photinus pyralis) (UniProt P08659). Nature of the assay: Biochemical firefly luciferase enzyme assay for NPC (AID 624030; active = well fitted inhibition curve with a large enough effect;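 note: purified P. pyralis luciferase at 10 nM with luciferin and ATP substrate; series mostly up to about 59 µM; 0% = DMSO and -100% = full luciferase inhibition by PTC124 control; nearly all actives have a fitted effect of over 70% in size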). An outline of the steps: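 Counter-screen for direct inhibition of the luciferase enzyme by approved-drug library compounds, run at 10 nM enzyme in 50 mM Tris acetate (final). Luminescence was read within 5 min of enzyme-buffer addition and normalized to PTC124 versus DMSO (0%).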
Sequence of Luciferin 4-monooxygenase (Photinus pyralis) (P08659 whole entry, looked up): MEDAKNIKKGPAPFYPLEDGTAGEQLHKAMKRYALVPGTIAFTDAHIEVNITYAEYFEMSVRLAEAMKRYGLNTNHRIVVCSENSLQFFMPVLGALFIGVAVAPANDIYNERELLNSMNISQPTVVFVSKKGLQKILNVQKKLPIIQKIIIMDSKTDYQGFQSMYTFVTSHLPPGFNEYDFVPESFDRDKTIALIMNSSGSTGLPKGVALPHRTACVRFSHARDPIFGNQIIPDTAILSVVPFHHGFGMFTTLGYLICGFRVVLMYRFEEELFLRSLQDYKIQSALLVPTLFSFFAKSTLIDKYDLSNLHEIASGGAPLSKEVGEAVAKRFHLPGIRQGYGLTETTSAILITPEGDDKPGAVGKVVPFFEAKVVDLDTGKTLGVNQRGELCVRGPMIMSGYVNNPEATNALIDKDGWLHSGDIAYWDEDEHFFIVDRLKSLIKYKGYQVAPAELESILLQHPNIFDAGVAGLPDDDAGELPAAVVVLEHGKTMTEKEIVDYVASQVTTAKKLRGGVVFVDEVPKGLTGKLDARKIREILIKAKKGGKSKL

“And” between values parts separate entries of the source, which are not always exact repeats. Equal entries are not always repeated. Inconclusive results are not listed. The source made the active and inactive calls. Unless noted, calls come from the whole dose curve.

Sequence of Vitamin D3 receptor (Homo sapiens) (P11473 whole entry, looked up): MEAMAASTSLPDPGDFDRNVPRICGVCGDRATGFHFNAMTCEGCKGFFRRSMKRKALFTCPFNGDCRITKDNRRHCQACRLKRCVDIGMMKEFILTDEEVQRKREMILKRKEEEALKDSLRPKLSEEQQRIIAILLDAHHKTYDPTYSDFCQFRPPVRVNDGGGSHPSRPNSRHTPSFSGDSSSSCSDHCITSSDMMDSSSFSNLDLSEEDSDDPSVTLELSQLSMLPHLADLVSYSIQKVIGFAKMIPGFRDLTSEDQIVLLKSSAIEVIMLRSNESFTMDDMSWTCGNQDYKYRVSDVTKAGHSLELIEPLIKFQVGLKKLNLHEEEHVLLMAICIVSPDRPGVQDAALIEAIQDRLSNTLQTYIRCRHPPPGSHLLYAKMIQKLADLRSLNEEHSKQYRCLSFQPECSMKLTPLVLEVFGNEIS
Sequence of Peroxisome proliferator-activated receptor gamma (Homo sapiens) (P37231 whole entry, looked up): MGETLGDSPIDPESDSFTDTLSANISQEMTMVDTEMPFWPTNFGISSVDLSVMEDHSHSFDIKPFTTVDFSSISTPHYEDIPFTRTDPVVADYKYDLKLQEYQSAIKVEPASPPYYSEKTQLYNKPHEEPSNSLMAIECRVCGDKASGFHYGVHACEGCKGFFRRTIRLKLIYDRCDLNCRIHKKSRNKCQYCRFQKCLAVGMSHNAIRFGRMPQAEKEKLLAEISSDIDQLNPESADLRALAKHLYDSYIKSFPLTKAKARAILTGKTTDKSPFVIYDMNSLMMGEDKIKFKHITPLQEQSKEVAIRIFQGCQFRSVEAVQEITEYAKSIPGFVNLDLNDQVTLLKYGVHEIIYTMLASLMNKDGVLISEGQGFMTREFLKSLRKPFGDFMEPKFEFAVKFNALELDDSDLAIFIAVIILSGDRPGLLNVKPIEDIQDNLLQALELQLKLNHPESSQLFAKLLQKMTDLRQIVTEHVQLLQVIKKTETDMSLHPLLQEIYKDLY
Sequence of Voltage-gated inwardly rectifying potassium channel KCNH2 (Homo sapiens) (Q12809 whole entry, looked up): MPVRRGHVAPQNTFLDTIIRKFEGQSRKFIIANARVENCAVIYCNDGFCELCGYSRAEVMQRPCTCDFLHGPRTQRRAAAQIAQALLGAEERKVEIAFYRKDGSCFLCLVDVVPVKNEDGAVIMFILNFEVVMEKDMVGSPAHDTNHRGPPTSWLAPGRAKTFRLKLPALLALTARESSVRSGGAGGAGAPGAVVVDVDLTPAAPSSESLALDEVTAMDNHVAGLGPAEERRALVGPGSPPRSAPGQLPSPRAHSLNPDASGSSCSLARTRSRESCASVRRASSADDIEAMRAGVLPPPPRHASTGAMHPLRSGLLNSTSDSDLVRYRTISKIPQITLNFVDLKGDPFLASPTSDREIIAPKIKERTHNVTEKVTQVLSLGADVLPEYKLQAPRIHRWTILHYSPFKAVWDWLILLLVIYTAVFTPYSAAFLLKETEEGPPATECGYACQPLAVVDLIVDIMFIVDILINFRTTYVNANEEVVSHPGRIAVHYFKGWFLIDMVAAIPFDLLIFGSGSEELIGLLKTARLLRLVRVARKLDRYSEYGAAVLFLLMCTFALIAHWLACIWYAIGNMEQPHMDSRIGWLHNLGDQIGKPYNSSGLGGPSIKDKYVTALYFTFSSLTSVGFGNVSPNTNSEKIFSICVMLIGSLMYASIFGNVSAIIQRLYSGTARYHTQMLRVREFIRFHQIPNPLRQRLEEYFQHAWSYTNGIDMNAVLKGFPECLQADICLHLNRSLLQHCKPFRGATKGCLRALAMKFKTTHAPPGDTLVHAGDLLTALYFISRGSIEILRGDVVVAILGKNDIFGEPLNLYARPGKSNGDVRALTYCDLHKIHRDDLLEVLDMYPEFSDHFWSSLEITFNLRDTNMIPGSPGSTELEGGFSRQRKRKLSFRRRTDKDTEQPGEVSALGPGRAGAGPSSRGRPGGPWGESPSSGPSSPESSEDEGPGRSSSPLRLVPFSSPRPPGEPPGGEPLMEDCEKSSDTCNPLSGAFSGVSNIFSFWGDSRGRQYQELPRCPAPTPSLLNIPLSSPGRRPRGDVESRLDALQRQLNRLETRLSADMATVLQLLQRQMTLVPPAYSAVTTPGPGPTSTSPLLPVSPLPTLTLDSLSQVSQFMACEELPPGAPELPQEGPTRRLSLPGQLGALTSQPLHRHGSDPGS
Sequence of Thyroid hormone receptor beta (Homo sapiens) (P10828 whole entry, looked up): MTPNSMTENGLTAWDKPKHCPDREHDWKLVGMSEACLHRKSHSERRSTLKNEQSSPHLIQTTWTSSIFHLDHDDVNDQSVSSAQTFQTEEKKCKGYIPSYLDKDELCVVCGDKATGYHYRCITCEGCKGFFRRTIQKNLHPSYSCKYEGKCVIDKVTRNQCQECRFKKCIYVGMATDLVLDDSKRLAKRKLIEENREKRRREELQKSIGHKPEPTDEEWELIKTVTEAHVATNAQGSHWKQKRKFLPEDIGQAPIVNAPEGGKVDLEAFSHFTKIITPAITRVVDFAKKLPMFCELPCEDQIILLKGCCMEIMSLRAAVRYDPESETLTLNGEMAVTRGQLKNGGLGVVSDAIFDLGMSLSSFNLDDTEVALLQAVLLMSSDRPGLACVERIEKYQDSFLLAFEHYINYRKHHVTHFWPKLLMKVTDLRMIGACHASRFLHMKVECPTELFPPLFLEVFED

With `O=C(c1ccccc1)C(O)c1ccccc1` (configuration not stated), the compound was classed as inactive in assay [1], in assay [2], in assay [3] and in assay [5]. Besides, the max response was 1.82% and 5.17% in assay [4]; -8.34% in assay [6]; 0.509% (inactive) in assay [7]. In addition, in assay [8], the activity change % (negative = inhibition) is 7.64% (inactive) and -3.28% (inactive). Moreover, the Potency entry in assay [9] and in assay [10] was “inactive” in each case.

For the compound `CC(=O)NS(=O)(=O)c1ccc(N)cc1`, the call in assay [2], in [3] and in [5] was inactive. Moreover, the max response was -19.7% in [4], -14.4% in assay [6] and 16.1% (inactive) in assay [7]. Further, in assay [8], the activity change % (negative = inhibition) is -0.298% (inactive). Also, the Potency entry in [10] was “inactive”.

As to `CC(=O)OCC(COC(C)=O)OC(C)=O`, the call in assay [1], in [2], in assay [3] and in assay [5] was inactive. For the same compound, the max response in [4] was -12.6% and -13.8%; in assay [6] it was -8.38%; in [7] it was 4.6% (inactive). In assay [8], the activity change % (negative = inhibition) is -1.64% (inactive) and -0.0126% (inactive). Besides, the Potency entry in assay [9] and in [10] was “inactive” throughout.

In the case of `CC[N+](CC)(CC(=O)Nc1c(C)cccc1C)Cc1ccccc1`, the compound was classed as inactive in [1], in assay [2], in assay [3] and in assay [5]. For the same compound, the results for the max response in assay [4], in assay [6] and in assay [7] were -1.28%, -13% and -2.97% (inactive), respectively. In addition, the Potency result in assay [9] and in [10] was “inactive” throughout.

On to `CC1CC(OC(=O)c2ccccc2O)CC(C)(C)C1` (configuration not stated), for which the max response in assay [6] is -9.52%; in assay [7], 14.2% (inactive). In addition, the activity change % (negative = inhibition) in assay [8] was -8.08% (inactive). The Potency result in [10] was “inactive”.

For the compound `CC(=O)Nc1ccccc1`, the outcome in assay [1], in assay [2], in [3] and in assay [5] was inactive. The max response was -17.4% in [4], -2.29% in [6] and -0.837% (inactive) in assay [7]. The activity change % (negative = inhibition) in assay [8] is 8.98% (inactive). Moreover, the Potency entry in [9] and in [10] was “inactive” each time.

For the compound `Cc1cc(C)nc(NS(=O)(=O)c2ccc(N)cc2)n1`, the max response in assay [4] is -3.23% and 6.31%; in [6], 1.53% and -6.64%; in assay [7], -0.622% (inactive) and -18.2% (inactive). Further, the outcome in assay [5] was inactive. Besides, in [8], the activity change % (negative = inhibition) is -2.95% (inactive) and 11.9% (inactive). Also, the Potency entry in [9] and in [10] was “inactive” in each case.

`OC[C@@H](O)[C@@H](O)[C@H](O)[C@H](O)CO`: the compound was called inactive in [1], in assay [2], in [3] and in [5]. Moreover, the max response in assay [4] was -0.766%; in assay [6], -16.3%; in assay [7], 13.9% (inactive). For the same compound, the activity change % (negative = inhibition) in assay [8] is -14.9% (inactive). Also, the Potency result in assay [10] was “inactive”.
